Data taken from PubChem BioAssay (EPA / NIEHS).
Calls of active or inactive are those of the source. How the source made its calls: active means hit-call score of the fitted dose curve at least 0.9, where 1 is the maximum; inactive means score below 0.9.

Read-out: CD40, CD40 (gene 958)
Assay: BSK_SAg_CD40: BioMAP Diversity Plus: SAg Assay for CD40 Biomarker Activity (AID 2283088)
Conditions: primary human HUVEC with PBMC; actives raise or lower the signal
Experimental: BSK_SAg is a cell-based, multiplexed-readout assay that uses umbilical vein endothelium and peripheral blood mononuclear cells, a human vascular primary cell co-culture, with measurements taken at 24 hours after chemical dosing in a 96-well plate.BSK_SAg_CD40 is one of 10 assay component(s) measured or calculated from the BSK_SAg assay. It is designed to make measurements of enzyme-linked immunosorbent assay, a form of binding reporter, as detected with fluorescence intensity signals by Enzyme-linked immunosorbent assay technology.Data from the assay component BSK_SAg_CD40 was analyzed into 1 assay endpoint. This assay endpoint, BSK_SAg_CD40, was analyzed with bidirectional fitting relative to DMSO as the negative control and baseline of activity. Using a type of binding reporter, gain or loss-of-signal activity can be used to understand changes in the signaling as they relate to the gene CD40. Furthermore, this assay endpoint can be referred to as a primary readout, because this assay has produced multiple assay endpoints where this one serves a signaling function. To generalize the intended target to other relatable targets, this assay endpoint is annotated to the cytokine intended target family, where the subfamily is inflammatory factor.
The levels of cell surface (or secreted, indicated by the prefix "s") biomarker endpoints were measured by ELISA. Overt cytotoxicity to cells in confluent adherent cultures (all systems other than the BT system) was assessed by measuring total protein levels using sulforhodamine B (SRB) staining in parallel cultures at the time of biomarker measurements, indicated as SRB endpoints. For proliferation assays for adherent cell types, individual cell types are cultured at sub-confluence and relative cell numbers quantified by SRB staining at time points optimized for each system (48 h: 3C and CASM3C systems; 72 h: BT and HDF3CGF systems; 96 h: SAg system). SRB was performed by staining cells with 0.1% SRB after fixation with 10% TCA and reading wells at 560 nm.Viability and proliferation of PBMC (T cells) was quantified by Alamar Blue reduction for the SAg and BT systems. For PBMC viability (referred to as PBMC Cytotoxicity within the assay endpoint names), cells were plated (75,000/well in a 96-well plate) and then chemical samples added for 1 h before addition of activators, SEB and TSST-1 (20 ng/mL final concentration each). Cells were incubated for 90 h. Then, Alamar Blue (20 uL/well) (Invitrogen, Cat DAL1100) was added for 6 h, and the plates were read with a fluorescence microplate reader at 546/580 nm (excitation/emission). For PBMC proliferation, cells were plated and activated as above but incubated for only 16 h prior to addition of Alamar Blue. Plates were read after 6 h.

| SMILES | AC50 | outcome |
| --- | --- | --- |
| CO/N=C(/C1=NOCCO1)c1ccccc1Oc1ncnc(Oc2ccccc2Cl)c1F | 14.9 µM (active) | – |
| CCOc1nc(F)cc2nc(S(=O)(=O)Nc3c(Cl)cccc3Cl)nn12 | – | inactive |
| CC(C)NC(=O)N1CC(=O)N(c2cc(Cl)cc(Cl)c2)C1=O | – | inactive |
| COC(=O)NS(=O)(=O)c1ccc(N)cc1 | – | inactive |
| CCOP(=O)(OCC)Oc1nc(Cl)c(Cl)cc1Cl | 20 µM (active) | – |
| CS(=O)(=O)c1cc(C(F)(F)F)ccc1C(=O)c1cnoc1C1CC1 | – | inactive |
| O=C1C2CC=CCC2C(=O)N1SC(Cl)(Cl)Cl (stereo not given) | – | inactive |
| COC(=O)c1c(C(F)F)nc(C(F)(F)F)c(C2=NCCS2)c1CC(C)C | 24 µM (active) | – |
| C=C(C)CN(CC)c1c([N+](=O)[O-])cc(C(F)(F)F)cc1[N+](=O)[O-] | – | inactive |
| CCN(CC)c1nc(C)cc(OP(=S)(OC)OC)n1 | 20 µM (active) | – |
| CCCN(CC)CC1COC2(CCC(C(C)(C)C)CC2)O1 (stereo not given) | – | inactive |
| CC1(C)C(C(=O)OC(C#N)c2cccc(Oc3ccccc3)c2)C1(C)C (stereo not given) | 14.1 µM (active) | – |
| CCSC(=O)N1CCCCCC1 | – | inactive |
| CC(C)N1C(=O)c2ccccc2NS1(=O)=O | – | inactive |
| Clc1cccc(C(Cl)(Cl)Cl)n1 | – | inactive |
| CCC(C)n1c(=O)[nH]c(C)c(Br)c1=O (stereo not given) | – | inactive |
| OC(c1ccc(Cl)cc1)(c1ccc(Cl)cc1)C(Cl)(Cl)Cl | 29.9 µM (active) | – |
| CCNP(=S)(OC)O/C(C)=C/C(=O)OC(C)C (stereo not given) | – | inactive |
| Nc1c(Cl)c(Cl)nc(C(=O)O)c1Cl | – | inactive |
| Cc1cnc(C2=NC(C)(C(C)C)C(=O)N2)c(C(=O)O)c1 (stereo not given) | – | inactive |

| SMILES | AC50 | outcome |
| --- | --- | --- |
| CN/C(=N\[N+](=O)[O-])NCc1cnc(Cl)s1 | – | inactive |
| CCOc1nc(C(Cl)(Cl)Cl)ns1 | – | inactive |
| CCOC(=O)C(C)OC(=O)c1cc(Oc2ccc(C(F)(F)F)cc2Cl)ccc1[N+](=O)[O-] (stereo not given) | 3.97 µM (active) | – |
| CCCCC(O)(Cn1cncn1)c1ccc(Cl)cc1Cl (stereo not given) | – | inactive |
| CC(C)(C)C(=O)C(Oc1ccc(Cl)cc1)n1cncn1 (stereo not given) | – | inactive |
| N#CN=C1SCCN1Cc1ccc(Cl)nc1 | – | inactive |
| CSC(=O)c1c(C(F)F)nc(C(F)(F)F)c(C(=O)SC)c1CC(C)C | 34 µM (active) | – |
| CCN(CC)C(=O)C(C)Oc1cccc2ccccc12 (stereo not given) | – | inactive |
| CCOP(=S)(OCC)Oc1nc(Cl)n(C(C)C)n1 | – | inactive |
| COc1cc(Cl)c(OC)cc1Cl | – | inactive |
| CNC(=O)N(C)c1nnc(C(C)(C)C)s1 | – | inactive |
| COP(=S)(OC)Oc1ccc([N+](=O)[O-])c(C)c1 | 7.6 µM (active) | – |
| Cc1c(COC(=O)[C@@H]2[C@H](/C=C(\Cl)C(F)(F)F)C2(C)C)cccc1-c1ccccc1 | 16.5 µM (active) | – |
| CCOc1cc(C(C)(C)C)ccc1C1COC(c2c(F)cccc2F)=N1 (stereo not given) | 15.8 µM (active) | – |
| Nc1cnn(-c2ccccc2)c(=O)c1Cl | – | inactive |
| Cc1ccc(N=CN(C)C=Nc2ccc(C)cc2C)c(C)c1 | 31.9 µM (active) | – |
| CS(=O)(=O)c1ccc(C(=O)C2C(=O)CCCC2=O)c([N+](=O)[O-])c1 | – | inactive |
| COCc1cnc(C2=NC(C)(C(C)C)C(=O)N2)c(C(=O)O)c1 (stereo not given) | – | inactive |
| CCNC(=O)NC(=O)C(C#N)=NOC | – | inactive |
| CCCCOCN(C(=O)CCl)c1c(CC)cccc1CC | 30.8 µM (active) | – |
